These results are taken from PubChem BioAssay AID1986 (Sanford-Burnham Center for Chemical Genomics, 2009).

A short description of this assay: cell-free HIV fusion peptide-binding blockers – biochemical, uHTS, fluorescence dequenching, primary screen (AID 1986). Particulars: 30 min, stronger effect = higher value.
Where [1] appears, read: measured here: repeat confirmation average inhibition, at 18.6 µM.

Structures are written as SMILES. Hit rate of the full screen: of about 290,000 compounds, about 890 (0.31%) were called active. Cut-off read from the data, not from the text of the source: active = inhibition mostly above about 52% (no sharp cut-off); inactive = mostly below about 76%. The list comes from a sample in which actives are over-represented; it also holds similar structures and randomly drawn compounds.

In the case of `CCOc1ccc(N2C(=O)C3Sc4[nH]c(=O)sc4C(c4ccc(OC)c(OC)c4)C3C2=O)cc1` (configuration not stated), the inhibition (at 20 µM) was 15.2% (inactive).
Still for that read-out and setting: the figure for `Cn1cccc1/C=C1\CC(C(C)(C)C)C/C(=C\c2cccn2C)C1=O` (configuration not stated) is 2.7% (inactive); for `CCC(C)[C@H](NC(=O)[C@@H]1Cc2c([nH]c3ccccc23)C2c3ccccc3C(=O)N21)C(=O)N1CCC[C@@H]1C(=O)O` (some centres not stated) it is 6.9% (inactive).
The same measure, in the same setting: for `CCN1CC=C2C(C#N)=C(N)C(C#N)(C#N)C(CCc3ccccc3)C2C1` (configuration not stated) the value was -0.3% (inactive).
Still for that read-out and setting: the figure for `Cc1ccc(C)c2[nH]c(=O)c(CN(Cc3nnnn3C3CCCCC3)CC3CCCO3)cc12` (configuration not stated) is -0.9% (inactive); for `Cc1ccc(S(=O)(=O)Nc2nc3ccccc3nc2Nc2cccc(S(=O)(=O)N3CCCC3)c2)cc1` it is 72.4% (active); for `CN1CC=C2C(C#N)=C(N)C(C#N)(C#N)[C@H](c3ccoc3)[C@H]2C1` it is 0.3% (inactive).
With `CCOC(=O)CNC(=O)Cn1cnc2c(nnn2-c2ccccc2)c1=O`, the inhibition (at 20 µM) was -0.8% (inactive).
The same measure, in the same setting: for `CC(C)Cc1ccc(CN2CCCC(NC(=O)CCN3CCCO3)C2)cc1` (configuration not stated) the value was -1.9% (inactive); for `N#C/C(=C\c1ccc(C(=O)O)cc1)c1nc2sc3c(c2c(=O)[nH]1)CCCC3`, 103% (active); for `Cc1cnc(C(=O)OCc2csc(CC(=O)Nc3ccccc3C)n2)cn1`, 1.8% (inactive).
Still for that read-out and setting: for `O=Cc1ccc2noc(-c3ccc(Cl)cc3)c2c1` the value was 28.2% (inactive).
Take `O=C1NC(=Nc2ccc(O)cc2)S/C1=C\C=C\c1ccco1`: under “at 20 µM”, the inhibition is 41.3% (inactive).
Consider `COC(=O)C(Cc1ccccc1)NC(=O)CSc1nc(C)cc(=O)[nH]1` (configuration not stated), for which the inhibition (at 20 µM) is -1.7% (inactive).
Still for that read-out and setting: for `O=C(O)CCCCCNC(=O)c1ccc(C(=O)NCCCCCC(=O)O)cc1` the value was 0.3% (inactive).
As to `O=C(O)CCCN1C(=O)/C(=C/c2cn(-c3ccccc3)nc2-c2cccs2)SC1=S`, the inhibition (at 20 µM) is 79.6% (active) and the inhibition under setting [1] is 142%.
Take `Cc1ccc(S(=O)(=O)NC(=O)c2ccc(-c3ccc(-c4ccccc4)cc3)o2)c(C)c1`: the inhibition (at 20 µM) was 52.6% (active).
As for `CCC(C)N1C(=O)/C(=C/c2c(NCCCOC(C)C)nc3c(C)cccn3c2=O)SC1=S` (configuration not stated), the inhibition is, setting by setting: (at 20 µM) 75.6% (active); under setting [1], 144%.
For `N#C/C(=C\c1ccc(N2CCOCC2)o1)c1nc2ccccc2[nH]1`, under “at 20 µM”, the inhibition is 48.3% (inactive).
`COc1ccc(NC(=S)NC(NC(=O)CCl)C(Cl)(Cl)Cl)c([N+](=O)[O-])c1` (configuration not stated): the inhibition (at 20 µM) was 7.2% (inactive).
With `COc1ccc(N(CC(=O)N2CCc3ccccc3C2)S(C)(=O)=O)cc1`, where the note is “at 20 µM”, the inhibition was -1.6% (inactive).
On the same count and under the same terms, for `CC(C)CNS(=O)(=O)c1cc(C(=O)N2CCOCC2)c(Cl)cc1Cl` the value was 1.1% (inactive); for `CC(C)=Cc1oc2ccc([N+](=O)[O-])cc2c1N1CCOCC1`, 0.3% (inactive).
Same read-out and setting: the figure for `Cc1ccc(NS(=O)(=O)c2cc(C(=O)N3CCN(C)CC3)ccc2C)cc1` is -0.2% (inactive); for `Cc1cnc(CN(C)C(=O)c2ccc3oc(Cc4ccc(Cl)cc4)nc3c2)[nH]1` it is 0.2% (inactive); for `O=C(CN(Cc1ccc(F)cc1)C(=O)CNS(=O)(=O)c1ccc(F)cc1)NCc1ccco1` it is 1.3% (inactive).
Same read-out and setting: for `COc1cccc(-c2c(C(=O)N/N=C/c3cccnc3)nnn2-c2nonc2N)c1` the value was -0.9% (inactive); for `Cc1ccc(S(=O)(=O)Nc2nc(-c3ccccc3)cs2)cc1`, 6.9% (inactive); for `Cc1ccc(-c2ccc(/C=N\NC(=O)c3cc4c(ccc5ccccc54)o3)o2)cc1[N+](=O)[O-]`, -1.4% (inactive).
For the compound `O=C(N/N=C/c1cc2c(cc1Br)OCO2)c1cc2ccccc2o1`, the inhibition (at 20 µM) was -0.4% (inactive).
Same read-out and setting: for `COc1cc(/C=C2\C(=O)NN(c3ccccc3)C2=O)cc([N+](=O)[O-])c1O` the value was 32.8% (inactive); for `COc1ccccc1/C=C/C=N/n1c(-c2ccncc2)n[nH]c1=S`, 1.2% (inactive); for `COc1cc(/C=N/Nc2nc3ccccc3s2)cc([N+](=O)[O-])c1O`, 55.5% (active).
Still for that read-out and setting: for `CC(=O)CSc1ccc(-c2nc3cc(C)c(C)cc3[nH]2)cn1` the value was 0.7% (inactive); for `Cc1cccc(C2=N/C(=C\c3cccs3)C(=O)O2)c1`, 4.7% (inactive).
Take `Cc1ccc(/C=[N+](/C)[O-])cc1`: the inhibition (at 20 µM) was -1.3% (inactive).
Same read-out and setting: the figure for `CCOC(=O)/C(C#N)=N/Nc1ccc(S(=O)(=O)N2CCc3ccccc32)cc1` is 5.4% (inactive); for `Cc1ccc(C(=O)/C=C/c2c[nH]c3ccccc23)cc1` it is 2.2% (inactive).
The same measure, in the same setting: the figure for `O=C(Nc1cc(S(=O)(=O)N2CCCCC2)ccc1O)c1ccccc1NS(=O)(=O)c1ccc(F)c(F)c1` is 62.7% (active); for `Cc1ccc(CSc2nc3ccccc3c(=O)n2CCCC(=O)NCc2ccco2)cc1` it is -1.1% (inactive); for `COc1cccc(NC(=O)CCc2nnc3ccc(NCc4ccco4)nn23)c1` it is 1.7% (inactive).
Same read-out and setting: the figure for `O=C(Cc1ccc([N+](=O)[O-])cc1)Nc1ccc2c(c1)OCO2` is 0.9% (inactive).
For the compound `Cc1ccc2c(c1)c(/C=C/c1cc[n+](C)cc1)c(C)n2C`, the inhibition (at 20 µM) was 159% (inactive).
Still for that read-out and setting: for `CC(=O)c1cccc(N(CC(=O)N2CCOCC2)S(C)(=O)=O)c1` the value was -1.8% (inactive); for `CCCCC(CCC(=O)O)(C(=O)OCC)c1csc(Nc2ccc(C)cc2)n1` (configuration not stated), 13.4% (inactive); for `CC(C)n1cc(C(=O)c2ccccc2O)cc(C#N)c1=O`, -0.9% (inactive).
Consider `Cc1[nH]c(=O)[nH]c(=O)c1S(=O)(=O)N1CCCC(C(=O)NCCC2=CCCCC2)C1` (configuration not stated), for which, under “at 20 µM”, the inhibition was 0.7% (inactive).
Regarding `O=C(O)CCN1C(=O)/C(=C/c2cn(-c3ccccc3)nc2-c2cccs2)SC1=S`, the inhibition (at 20 µM) was 90% (active) and the inhibition under setting [1] is 142%.
Consider `CC1=C/C(=C/N(C)C)C(=O)O1`, for which the inhibition (at 20 µM) is 5.9% (inactive).

For orientation: inhibition means the relative decrease from the control value, in per cent.
